The structures appear in SMILES notation. About 83,000 compounds went through this panel and 20% of them were active in at least one assay; those are over-represented in the sample as a whole.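 Each cell line was grown in a 96-well plate and treated with one concentration of compound for 48 hours. Values below 10 were considered active.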 A number with no mark means an inactive call. Calls of active or inactive are those of the source.

The assay concerns MDA-MB-468 breast. Description: NCI-60 one-dose screen, 48 h (100 = growth as untreated, 0 = no growth, -100 = all killed). The settings on record: 10 µM unless noted.
As to `Cc1ccc(-c2nn(-c3ccccc3)cc2C=C2C(=O)ON=C2C(C)C)cc1`, the growth was 94%.

Turning to `C=C(C)[C@@H]1CC[C@]2(C(=O)NCCCN)CC[C@]3(C)[C@H](CC[C@@H]4[C@@]5(C)CC[C@H](O)C(C)(C)[C@@H]5CC[C@]43C)[C@@H]12`, the growth was -19.9% [100 µM] (active).

Consider `CC(C)(C)NC(=O)C(OC(=O)c1cccc(Cl)c1)c1ccc(Cl)cc1` (stereo not drawn), for which the growth is 87.9%.

`CC(C)(C#N)c1cc(C(=O)Nc2cc(Nc3ncccc3-c3ncnc4nc[nH]c34)ccc2F)cc(C(F)(F)F)c1`: the growth was 90.2%.

Turning to `COc1ccc(/C=C2\Oc3cc(OCCCN4CCCCC4)ccc3C2=O)cc1OC`, the growth was 76.4%.

As to `CC1NC(=O)NC1CCCCCC(=O)O` (stereo not drawn), the growth was 101%.

`O=[N+]([O-])c1cccc2nsnc12`: the growth was 93.1%.

As for `CN1CCN(C(=O)OCc2ccc3c(Cl)cc(Cl)c(O)c3n2)CC1`, the growth is 67.1%.

On to `CS(=O)(=O)N(c1cc(-c2ccc3ncnc(Nc4cccc(Cl)c4)c3c2)cnc1Cl)S(C)(=O)=O`, for which the growth is -42.1% (active).

`CN(C)CCN(C)c1ccc2ncc(C#Cc3cncc(C(=O)Nc4ccc(CN5CCN(C)CC5)c(C(F)(F)F)c4)c3)n2n1`: the growth is 84.8%.

For the compound `COc1ccc2nc3cc(Cl)ccc3c(NCCCCCN3CCCCC3)c2c1`, the growth was -53.3% (active).

Consider `CNC(=O)CCN1CCN(CC/C=C2\c3ccccc3Sc3ccc(Cl)cc32)CC1`, for which the growth is 72.5%.

Turning to `O=c1c(CNc2ccc(S(=O)(=O)Nc3nccs3)cc2)coc2ccccc12`, the growth was 92.9%.
